{"source": "PubChem BioAssay (EPA / NIEHS)", "note": "Activity calls are given as the source filed them. How the source made its calls: active means hit-call score of the fitted dose curve at least 0.9, where 1 is the maximum; inactive means score below 0.9."}
{"read-out": "Bcl-2 (BAX) gene, BAX (gene 581)", "experiment": "LTEA_HepaRG_BAX: Life Technologies and Expression Analysis (LTEA) Assay for Bcl-2 (BAX) gene using HepaRG (AID 2283470)", "conditions": "mRNA level, 48 h; actives raise or lower the signal", "experimental": "LTEA_HepaRG is a cell based, multiplexed-readout assay that uses HepaRG, a human liver cell line, with measurements taken at 48 hours after chemical dosing on a 96-well plate.LTEA_HepaRG_BAX is one of 102 assay component(s) measured in the LTEA HepaRG cell culture assay. It is a marker of Cell proliferation, survival, death.Data from the assay component LTEA_HepaRG_BAX was analyzed into 1 endpoint. This assay endpoint, LTEA_HepaRG_BAX, was analyzed with bidirectional fitting relative to DMSO as the negative control and baseline of activity. Using a type of inducible reporter, measures of mRNA induction for gain or loss-of-signal activity can be used to understand regulation of transcription factor activity. To generalize the intended target to other relatable targets, this assay endpoint is annotated to the cell cycle intended target family, where the subfamily is Cell proliferation, survival, death.\nA total of 1060 chemcials from the ToxCast library were tested in eight-point concentration-response experiments. Cell culture and cytotoxicity assays were conducted at Thermo Fisher Scientific's Custom Services facility (Madison, WI). A single lot of human HepaRG cells (Thermo Fisher Scientific, Frederick, MD) was used for the cell culture experiments. 96-well format collagen type I coated plates of human HepaRG cells were prepared using established methods. Briefly, cryopreserved HepaRG cells were thawed, plated at a density of approximately 100,000 cells/well in HepaRG Thaw, Plate, and General Purpose media (HPRG770, Thermo Fisher Scientific), and incubated for 48 hours. 0.5% DMSO was selected as vehicle control to balance the requisite need of DMSO in HepaRG cultures to maintain differentiation (for example, baseline metabolism, proportions of hepatocytes vs. cholangiocytes), while enabling further hepatic receptor pathway activation (for example, PXR and CAR) in response to chemical exposure. 48 hours after plating, the culture medium was replaced with HepaRG Serum-Free Incudtion Media. Cells were exposed to each test chemical in duplicate and maintained in CO2 incubators for another 48 hours. Chemical plates were thawed to room temperature and 200x concentrations of treatment groups were prepared. 8-point conentration-reponse curves were made with the highest exposure at 100 uM, followed by half-log dilutions, all in 0.5% DMSO. Each test plate contained variouse controls, induction positive controls (1mM phenobarbital), cytotoxicity positive controls ([…] aflatoxin B1), vehicle controls (0.5% DMSO), and total lysis controls (0.5% DMSO). Cell morphology images were taken using an Essen IncuCyte FLR automated microscope, with six 96-well plates imaged in about 24 minutes. Images were captured and exported and JPEG files. Spent culture media was transfered to black-well plates for the LDH assay, and remaining media was sorted at -80 C for later use. Cells were treated with RLT buffer and frozen until shipped for gene expression analysis. Total RNA was isolated from the cell suspension in 75 uL of Buffer RLT (Qiagen, Germantown, MD 20874) by Quintiles/Expression Analysis (Durham, NC) using a custom isolation procedure. Total RNA from each plate well was transferred to a preamplification plate. Fluidigm's 96.96 Dynamic ArrayTM (Fluidigm, Amsterdam, the Netherlands) technology was used for gene expression analyses by quantitative reverse transcription polymerase chain reaction (qRT-PCR, performed by Quintiles/Expression Analysis, Durham, NC)89. Standard TaqManTM Assays (Applied Biosystems/ThermoFisher Scientific, Foster City, CA) were used to assess the expression of 93 genes selected based on their selectivity and sensitivity to important hepatic receptors known to be modulated by environmental chemicals; importance in human hepatocyte functionality; and hepatotoxicity. […]"}
{"smiles": "Cc1cccc(C)c1O", "outcome": "inactive"}
{"smiles": "CCCCCCCCCCCCCCCCCC(=O)O", "outcome": "inactive"}
{"smiles": "Cc1ccc(C)c(O)c1C", "outcome": "inactive"}
{"smiles": "C=CCc1ccc(O)c(OC)c1", "outcome": "inactive"}
{"smiles": "Cc1ccc(C)c(C)c1", "outcome": "inactive"}
{"smiles": "CCCCCCCCCCC", "outcome": "inactive"}
{"smiles": "C[C@]12C=CC(=O)C=C1CC[C@@H]1[C@@H]2C(=O)C[C@@]2(C)[C@H]1CC[C@]2(O)C(=O)CO", "outcome": "inactive"}
{"smiles": "Cc1ccc(Cl)cc1", "outcome": "inactive"}
{"smiles": "C[Si]1(C)O[Si](C)(C)O[Si](C)(C)O[Si](C)(C)O1", "outcome": "inactive"}
{"smiles": "O=c1[nH]cc(F)c(=O)[nH]1", "outcome": "inactive"}
{"smiles": "Nc1ccccc1N", "AC50": "40.6 µM (active)"}
{"smiles": "Nc1nc(N)c2nc(CNc3ccc(C(=O)N[C@@H](CCC(=O)O)C(=O)O)cc3)cnc2n1", "outcome": "inactive"}
{"smiles": "CC(=O)OCCOCCOCCOC(C)=O", "outcome": "inactive"}
{"smiles": "c1cc(-c2ccncc2)ccn1", "outcome": "inactive"}
{"smiles": "OC[C@@H](O)[C@@H](O)[C@H](O)[C@H](O)CO", "outcome": "inactive"}
{"smiles": "CC1(C)CC(N=C=O)CC(C)(CN=C=O)C1", "note": "(stereo not given)", "outcome": "inactive"}
{"smiles": "C1CCC(SSC2CCCCC2)CC1", "outcome": "inactive"}
{"smiles": "CCCCCCCCCCCCCCCC", "outcome": "inactive"}
{"smiles": "CNCc1cc(F)ccc1Oc1ccc(Cl)c(Cl)c1", "outcome": "inactive"}
{"smiles": "CC(=O)OC/C=C(\\C)CCC=C(C)C", "outcome": "inactive"}
{"smiles": "CCCCCCCCCCCCCO", "outcome": "inactive"}
{"smiles": "COc1cc(C=O)ccc1O", "outcome": "inactive"}
{"smiles": "NS(=O)(=O)c1cc2c(cc1Cl)NCNS2(=O)=O", "outcome": "inactive"}
{"smiles": "CCCCCC(=O)O", "outcome": "inactive"}
{"smiles": "CC1=C(/C=C/C(C)=C/C=C/C(C)=C/CO)C(C)(C)CCC1", "outcome": "inactive"}
{"smiles": "Cc1cc(NC(=O)C(=O)O)cc(C)c1Oc1ccc(O)c2c1CCC2", "outcome": "inactive"}
{"smiles": "CCCCCCCCCCCC(=O)OC", "outcome": "inactive"}
{"smiles": "Cc1cccc(Nc2cc(Cl)nc(SCC(=O)O)n2)c1C", "outcome": "inactive"}
{"smiles": "CCCCCCC(=O)OCC", "outcome": "inactive"}
{"smiles": "Cc1nc(C)nc(N2C[C@@H](C)N(c3ccnc([C@@H](C)O)n3)[C@@H](C)C2)n1", "outcome": "inactive"}
{"smiles": "Cc1c(C(=O)O)c(O)cc2c1C(=O)c1c(O)c([C@@H]3O[C@H](CO)[C@@H](O)[C@H](O)[C@H]3O)c(O)c(O)c1C2=O", "outcome": "inactive"}
{"smiles": "COc1ccc(C)cc1N", "outcome": "inactive"}
{"smiles": "FC(F)(F)C(F)(F)C(F)(F)C(F)(F)C(F)(F)C(F)(F)CCI", "outcome": "inactive"}
{"smiles": "Cc1cccc([N+](=O)[O-])c1C", "outcome": "inactive"}
{"smiles": "NC(=O)Cn1c(=O)cc(CCN2CCN(c3nccc4sccc34)CC2)c2ccc(F)cc21", "AC50": "29 µM (active)"}
{"smiles": "CN[C@H]1CC[C@@H](c2ccc(Cl)c(Cl)c2)c2ccc(S(N)(=O)=O)cc21", "AC50": "82.6 µM (active)"}
{"smiles": "Nc1ccc(S(=O)(=O)c2ccc(N)cc2)cc1", "outcome": "inactive"}
{"smiles": "O=[N+]([O-])C(CO)(CO)CO", "outcome": "inactive"}
{"smiles": "CN1CCCC1=O", "outcome": "inactive"}
{"smiles": "Cc1ccc2ncccc2c1", "outcome": "inactive"}
